Potency data for 12 molecules are collected here from PubChem BioAssay (NCATS).

Records with an inconclusive call do not appear. Calls of active or inactive are those of the source. The call rests on the fitted dose curve; in most records, active means well fitted inhibition curve with a large enough effect; inconclusive means small, poorly fitted or top-dose-only effect; inactive means flat fitted curve, though single readings scatter.

What all share (assay): qHTS profiling for inhibitors of Plasmodium falciparum proliferation (AID 504749); further: nearly all actives have a fitted effect of over 60% in size
What all share (settings): P. falciparum in erythrocytes, SYBR Green DNA, 72 h; series mostly up to 28.7 µM

One test has as its system ATS95. An outline of the steps:
(§1)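 Parasite proliferation within erythrocytes, 72 h exposure. Endpoint: SYBR Green I fluorescence after overnight lysis at room temperature. Controls: 0.29 uM artemisinin, DMSO.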

The test system of the next test is C2A. An outline of the steps:
as §1

The test system of the next test is CP185. An outline of the steps: as §1
Another test relates to CP191. An outline of the steps: as §1
Another test concerns CP192. In outline:
as §1

In another test the test system is CP194. An outline of the steps:
as §1

The next test deals with CP201. In outline:
as §1

A further test deals with CP203. An outline of the steps:
as §1

The subject of the next test is CP211. In outline: as §1
The next test concerns CP215. In outline:
as §1

The next test has as its system CP217. In outline:
as §1

Another test has as its system CP237. An outline of the steps:
as §1

For the next test, the system named is CP238. An outline of the steps:
as §1

In a further test the test system is CP247. In outline: as §1
For another test, the system named is CP250. In outline: as §1
The subject of the next test is CP252. In outline:
as §1

For the next test, the system named is CP256. An outline of the steps:
as §1

The subject of a further test is CP260. In outline:
as §1

The test system of a further test is CP262. In outline: as §1
The subject of another test is CP265. In outline: as §1
Potency means the concentration at half of the fitted maximal effect.

`C[N+](C)(C)CCOC(=O)C(O)(c1ccccc1)c1ccccc1`: the Potency entry in the test with ATS95, in the test on C2A, with CP185, with CP191, in the test on CP192 and with CP194 was “inactive” throughout. The Potency result in the test on CP201, in the test on CP203, in the test with CP211, with CP215, in the test on CP217 and in the test on CP237 was “inactive” in each case. Further, the Potency entry in the test with CP238, with CP247, in the test with CP250, in the test on CP252, with CP256 and in the test with CP260 was “inactive” each time. For the same molecule, the Potency result in the test with CP262 and with CP265 was “inactive” each time.
In the case of `COP(=S)(OC)Oc1ccc(Sc2ccc(OP(=S)(OC)OC)cc2)cc1`, the Potency result with ATS95, with C2A, with CP185, in the test with CP191, in the test with CP192 and in the test on CP194 was “inactive” each time. Besides, the Potency entry in the test on CP201, in the test on CP203, in the test on CP211, in the test with CP215, in the test with CP217 and in the test on CP237 was “inactive” throughout. Besides, the Potency entry in the test with CP238, in the test with CP247, in the test with CP250, in the test on CP252, with CP256 and in the test on CP260 was “inactive” throughout. For the same molecule, the Potency entry with CP262 and in the test on CP265 was “inactive” in each case.
Consider `CCNc1nc(Cl)nc(NCC)n1`, for which the Potency result with ATS95, in the test on C2A, in the test on CP185, in the test on CP191, with CP192 and with CP194 was “inactive” in each case. Also, the Potency result with CP201, in the test on CP203, in the test with CP211, in the test with CP215, with CP217 and with CP237 was “inactive” in each case. The Potency result with CP238, in the test with CP247, in the test on CP250, with CP252, with CP256 and in the test with CP260 was “inactive” each time. Further, the Potency entry in the test with CP262 and in the test with CP265 was “inactive” each time.
For the molecule `Cc1ccc(N=CN(C)C=Nc2ccc(C)cc2C)c(C)c1`, the Potency entry in the test with ATS95, with C2A, with CP185, with CP191, with CP192 and in the test with CP194 was “inactive” in each case. The Potency entry with CP201, with CP203, with CP211, with CP215, in the test on CP217 and in the test with CP237 was “inactive” throughout. The Potency result with CP238, with CP247, in the test on CP250, in the test on CP252, with CP256 and in the test with CP260 was “inactive” throughout. In addition, the Potency result in the test on CP262 and with CP265 was “inactive” throughout.
In the case of `c1cc2c(c(N3CCNCC3)c1)OCCO2`, the Potency entry in the test with ATS95, in the test on C2A, in the test with CP185, in the test with CP191, with CP192 and with CP194 was “inactive” throughout. For the same molecule, the Potency result with CP201, with CP203, in the test with CP211, with CP215, with CP217 and in the test on CP237 was “inactive” each time. The Potency entry in the test with CP238, in the test on CP247, in the test on CP250, in the test with CP252, in the test on CP256 and in the test on CP260 was “inactive” in each case. Also, the Potency entry in the test on CP262 and with CP265 was “inactive” in each case.
Regarding `CC(C)[N+](C)(CCC(C(N)=O)(c1ccccc1)c1ccccc1)C(C)C`, the Potency entry in the test with ATS95, with C2A, in the test with CP185, in the test with CP191, with CP192 and in the test with CP194 was “inactive” throughout. For the same molecule, the Potency entry in the test on CP201, with CP203, in the test with CP211, in the test on CP215, with CP217 and in the test with CP237 was “inactive” throughout. For the same molecule, the Potency entry with CP238, with CP247, with CP250, with CP252, in the test with CP256 and in the test on CP260 was “inactive” throughout. Also, the Potency entry in the test on CP262 and in the test on CP265 was “inactive” each time.
Turning to `CCC(=O)O[C@H]1CC[C@H]2[C@@H]3CCC4=CC(=O)CC[C@]4(C)[C@H]3CC[C@]12C`, the Potency result in the test on ATS95, in the test with C2A, in the test on CP185, in the test on CP191, in the test on CP192 and in the test with CP194 was “inactive” throughout. The Potency result in the test on CP201, in the test with CP203, in the test on CP211, in the test with CP215, in the test with CP217 and with CP237 was “inactive” each time. Also, the Potency result in the test with CP238, with CP247, in the test on CP250, in the test on CP252, in the test with CP256 and in the test with CP260 was “inactive” throughout. The Potency entry in the test with CP262 and with CP265 was “inactive” each time.
Consider `CNC(=O)Oc1cccc2ccccc12`, for which the Potency result in the test with ATS95, in the test with C2A, in the test with CP185, in the test on CP191, in the test on CP192 and with CP194 was “inactive” throughout. Also, the Potency entry with CP201, with CP203, with CP211, in the test with CP215, with CP217 and in the test with CP237 was “inactive” in each case. For the same molecule, the Potency entry with CP238, in the test with CP247, in the test with CP250, in the test on CP252, in the test on CP256 and with CP260 was “inactive” in each case. Also, the Potency entry in the test with CP262 and in the test with CP265 was “inactive” throughout.
For `CCS(=O)(=O)C(C)(C)S(=O)(=O)CC`, the Potency result in the test with ATS95, in the test on C2A, in the test on CP185, with CP191, with CP192 and with CP194 was “inactive” each time. Further, the Potency result in the test with CP201, in the test with CP203, with CP215, with CP217, in the test with CP237 and with CP238 was “inactive” in each case. Moreover, the Potency entry with CP247, with CP250, with CP252, in the test with CP256, in the test with CP260 and with CP262 was “inactive” in each case. Besides, in the test with CP265, the Potency result is “inactive”.
As to `O=C(NC(=O)c1c(F)cccc1F)Nc1cc(Cl)c(OC(F)(F)C(F)C(F)(F)F)cc1Cl` (centres undefined), the Potency result with CP192, in the test on CP194, in the test with CP201, in the test with CP203, in the test with CP211 and with CP215 was “inactive” throughout. The Potency entry in the test on CP262 was “inactive”. The Potency in the test with CP256 is 8.91 µM (active); in the test with CP260, 10 µM (active); in the test on CP265, 7.94 µM (active).
For `COc1ccc(CN2CCNCC2)c(OC)c1OC`, the Potency result with ATS95, in the test on C2A, in the test on CP185, with CP191, with CP192 and with CP217 was “inactive” throughout. Besides, the Potency result with CP237, in the test on CP238, in the test on CP247, in the test with CP250, in the test on CP252 and in the test on CP256 was “inactive” in each case. Moreover, the Potency result in the test with CP260, in the test with CP262 and with CP265 was “inactive” in each case.
With `C=CCOC(Cn1ccnc1)c1ccc(Cl)cc1Cl` (centres undefined), the Potency was 8.91 µM (active) in the test on ATS95; 15.1 µM (active) in the test on CP194; 9.53 µM (active) with CP203; 12 µM (active) in the test on CP215; 11.2 µM (active) with CP217; 4.47 µM (active) in the test on CP237. In addition, the Potency in the test with CP250 and with CP260 was 10 µM (active) in each case. The Potency entry with CP256 and with CP262 was “inactive” each time.
